Assay results reported in PubChem BioAssay (NCATS).
Records with an inconclusive call do not appear. Entries that show only a call come without a potency. Activity calls are given as the source filed them. Unless noted, the call rests on the fitted dose curve; in most records, active means well fitted curve in the direction sought with a large enough effect; inconclusive means small, poorly fitted or top-dose-only effect, or another doubt; inactive means no such curve, though single readings can be large; an effect the other way counts as inactive or inconclusive.

Tests used:
[1] = target: Calcium and integrin-binding protein 1 (Homo sapiens) (UniProt Q99828); test: Primary qHTS for Identification of Calcium Integrin Binding Protein 1 (CIB1) Competitor (AID 1508620);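 further: GST tagged CIB1 binding a fluorescein labelled alphaIIb integrin peptide tracer; top concentration of the series differs between compounds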
Sequence of Calcium and integrin-binding protein 1 (Homo sapiens) (Q99828 whole entry, looked up): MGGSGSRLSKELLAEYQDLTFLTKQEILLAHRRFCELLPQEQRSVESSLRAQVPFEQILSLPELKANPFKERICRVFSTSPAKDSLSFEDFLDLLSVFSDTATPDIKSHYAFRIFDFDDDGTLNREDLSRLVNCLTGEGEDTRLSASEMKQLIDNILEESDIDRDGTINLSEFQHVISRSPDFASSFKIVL
In short: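 Fluorescence polarization competition: GST-tagged CIB1 (1 uM final) preincubated with compound 15 min at room temperature, then FITC-labelled alphaIIb peptide (100 nM final) added. After 15 min at room temperature, polarization read at Ex 480/Em 540.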

[2] = target: Cytochrome P450 2D6 (Homo sapiens) (UniProt P10635); test: Cytochrome P450 family 2 subfamily D member 6 (CYP2D6) small molecule antagonists: luciferase biochemical (cell-free) qHTS assay (AID 1645840; active means well fitted curve in the direction sought with a large enough effect in the repeat runs; an effect the other way counts as inactive or inconclusive; further: potency means the concentration at half of the fitted maximal effect; nearly all actives have a fitted effect of over 55% in size)
Sequence of Cytochrome P450 2D6 (Homo sapiens) (P10635 whole entry, looked up): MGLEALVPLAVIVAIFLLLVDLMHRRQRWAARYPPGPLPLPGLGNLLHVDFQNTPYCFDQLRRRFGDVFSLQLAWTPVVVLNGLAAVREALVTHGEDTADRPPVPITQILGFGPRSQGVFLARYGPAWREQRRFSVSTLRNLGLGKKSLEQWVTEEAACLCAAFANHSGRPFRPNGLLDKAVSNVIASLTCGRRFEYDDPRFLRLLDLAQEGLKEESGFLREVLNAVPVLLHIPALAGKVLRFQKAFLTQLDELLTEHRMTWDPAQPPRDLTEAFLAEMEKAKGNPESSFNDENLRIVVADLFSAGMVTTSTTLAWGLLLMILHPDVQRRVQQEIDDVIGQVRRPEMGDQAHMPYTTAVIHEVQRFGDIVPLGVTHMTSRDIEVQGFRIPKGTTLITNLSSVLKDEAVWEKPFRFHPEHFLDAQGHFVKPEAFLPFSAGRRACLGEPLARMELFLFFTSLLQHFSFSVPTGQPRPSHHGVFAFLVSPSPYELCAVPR
In short: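 P450-Glo luminescent screen: recombinant CYP2D6 enzyme–proluciferin substrate mix preincubated with compound 10 min at room temperature, then NADPH regeneration added for 1 h at room temperature. Detection reagent added for 20 min; luciferin light read as relative luminescence units.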

[3] = Primary qHTS for small molecule stabilizers of the endoplasmic reticulum resident proteome: Secreted ER Calcium Modulated Protein (SERCaMP) assay (AID 1508630)
In short: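 GLuc-SERCaMP-expressing SH-SY5Y cells, pretreated 16 h with compound, are challenged with thapsigargin to empty ER calcium stores; after 4 h, coelenterazine is added directly to the medium and luminescence is imaged.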

With `Cc1cccc(-c2[nH]ncc2-c2ccc(F)c(-c3cnn(CCO)c3)c2)n1` as the compound, how does the Potency [1] read?
Its Potency is “inactive”.

For `Cc1cc(C)c2c(c1)C(N(Cc1cc(C(F)(F)F)cc(C(F)(F)F)c1)c1nnn(C)n1)CCCN2CC1CCC(C(=O)O)CC1` (configuration not stated), which Potency [1] is on record?
Its Potency is “inactive”.

With `CCNC1(C(N)=O)CN(c2nc(C)nc3c(-c4ccc(Cl)cc4)c(-c4ccccc4Cl)nn23)C1` as the compound, how does the Potency [1] read?
Its Potency is “inactive”.

For `CCCCNc1ncc(C(=O)NCc2ccc(-n3ccnc3)cc2)c(NC2CCC(O)CC2)n1` (configuration not stated), which Potency [1] is on record?
The Potency was “inactive”.

And the Potency [2]?
The Potency was 674 nM (active).

Which results are given for `COc1ccc2[nH]c(=O)c3c(c2c1)OC(C)(C)C=C3`?
Potency [1]: inactive; outcome [3]: inactive
